# According to PubChem BioAssay:
# Activity calls are given as the source filed them.
# Tested on: wheat germ agglutinin (Triticum aestivum), Alexa647-labelled
# Assay: wheat germ agglutinin binders on compound microarrays, profiling panel, artefact control for SMM control-protein annotation, biochemical, small-molecule microarray, 635/667 nm fluorescence (AID 1140);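 further: score merges 667 nm feature emission with signal to noise over triplicate slides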
# Settings: WGA-A647 binding, 635 nm fluorescence, higher = more signal
row,SMILES,composite z-score
1,COc1ccc(C#Cc2ccc3c(c2)[C@]2(C(=O)N3)[C@H](c3ccc(O)cc3)N3[C@H](c4ccccc4)[C@H](c4ccccc4)OC(=O)[C@H]3[C@@H]2C(=O)NC[C@H](O)c2ccccc2)cc1,1.01
2,C=CCNC(=O)[C@@H]1[C@H]2C(=O)O[C@H](c3ccccc3)[C@H](c3ccccc3)N2[C@H](c2ccccc2OCCO)[C@@]12C(=O)Nc1ccc(C#CC3=CCCCC3)cc12,0.971
3,[N-]=[N+]=NCc1ccccc1[C@@H]1OC(c2ccc(OCCCO)cc2)=N[C@]1(Cc1ccccc1N=[N+]=[N-])C(=O)NCc1ccccc1,0.421
4,COCCOC(=O)N1C(=O)[C@@]2(c3cc(C#CCCO)ccc31)[C@H](c1ccccc1OCCO)N1[C@H](c3ccccc3)[C@H](c3ccccc3)OC(=O)[C@H]1[C@@H]2C(=O)N1CCN(c2ncccn2)CC1,0.789
5,CCCCC=C[C@@H](NC(=O)c1ccc(C(=O)OC)cc1)c1ccccc1,0.658
6,CC(C)NC(=O)[C@@H]1c2ccccc2C(=O)N(Cc2ccccc2Cl)[C@H]1c1ccc(CO)cc1,0.842
7,COc1cc2c(cc1OC)CN(C(=O)[C@@H]1[C@H]3C(=O)O[C@H](c4ccccc4)[C@H](c4ccccc4)N3[C@H](c3ccccc3OCCO)[C@@]13C(=O)Nc1ccc(C#CCNC(N)=O)cc13)CC2,0.856
8,O=C1C=CC(=O)[C@@H]2CC(COc3ccccc3)=C3[C@@H](CCc4ccccc4)OB(O)C[C@@H]3[C@H]12,-0.158
9,O=C(NCc1ccccc1)[C@]1(CCS(=O)(=O)c2ccccc2)N=C(c2ccc(OCCCO)cc2)O[C@@H]1c1ccccc1,0.785
10,COc1ccc(C#Cc2ccc3c(c2)[C@]2(C(=O)N3)[C@H](C(=O)NC[C@H](O)c3ccccc3)[C@H]3C(=O)O[C@H](c4ccccc4)[C@H](c4ccccc4)N3[C@@H]2c2ccc(OCCO)cc2)cc1,1.13
11,CCOc1cc(C(O)C2C=CC3C(=O)N(c4ccccc4)C(=O)C3N2Nc2ccc([N+](=O)[O-])cc2)ccc1O (stereo not given),0.14
12,[N-]=[N+]=NCc1ccccc1C[C@]1(C(=O)NCCN2CCOCC2)N=C(c2ccc(OCCCO)cc2)O[C@H]1c1ccccc1N=[N+]=[N-],0.976
13,C=C[C@@H](COC(C)=O)N(Cc1ccc([N+](=O)[O-])cc1)S(=O)(=O)c1ccc(Br)cc1,1.09
14,COc1ccc(CCNC(=O)[C@@]2(c3ccc([N+](=O)[O-])cc3)CC(=O)N(CC34CC5CC(CC(C5)C3)C4)[C@@H]2c2ccc(CO)cc2)cc1,-0.037
15,COCC(=C=CC[C@H](O)c1ccc(OCCO)cc1)C[C@H](O)c1cc(Cl)cc(Cl)c1O,0.0552
16,CO[C@H]1O[C@H](CO)[C@@H](OC(=O)Nc2ccc3c(c2)OCO3)[C@H](OC(=O)Nc2ccccc2)[C@H]1OC(=O)Nc1ccccc1,0.928
17,COc1ccc(C(O)C2C=CC3C(=O)N(c4ccccc4)C(=O)C3N2Nc2ccc([N+](=O)[O-])cc2)cc1OCc1ccccc1 (stereo not given),1.45
18,[N-]=[N+]=NCc1ccccc1C[C@]1(C(=O)NCC(O)CO)N=C(c2ccc(OCCCO)cc2)O[C@H]1c1ccccc1N=[N+]=[N-] (stereo not given in full),0.541
19,CCOC(=O)C[C@H]1[C@H](OC(=O)Cc2ccc3c(c2)OCO3)[C@@H](NC(=O)c2ccc(-c3ccccc3)cc2)c2cc(OCCCO)ccc2N1C(=O)c1ccccc1,0.507
20,CS(=O)(=O)CCOC(=O)C1=CC(CCCO)=CC(c2cccs2)N(Cc2cc3c(cc2Br)OCO3)C=C1C(=O)OCCS(C)(=O)=O (stereo not given),1.05
21,COc1ccc([Si](C)(C)[C@H]2[C@H](CC(=O)N(CCO)Cc3ccccc3)O[C@@]3(C(=O)N(Cc4cccc(N5CCC5=O)c4)c4ccccc43)[C@@H]2C)cc1,0.767
22,COc1cccc(C(=O)O[C@H]2CC[C@]3(C)C4=C(CCC3C2(C)C)[C@]2(C)CC[C@H]([C@H](C)CCCC(C)C)[C@@]2(C)CC4)c1 (stereo not given in full),0.258
23,CC(C)NC(=O)[C@@H]1c2ccccc2C(=O)N(Cc2ccccc2)[C@H]1c1ccc(CO)cc1,0.826
24,COc1ccc([Si](C)(C)[C@@H]2[C@@H](CC(=O)N(CCO)Cc3ccccc3)O[C@]3(C(=O)N(C)c4ccccc43)[C@H]2C)cc1,1.17

# Target: Luciferin 4-monooxygenase (Photinus pyralis) (UniProt P08659)
# Sequence (P08659 whole entry, looked up): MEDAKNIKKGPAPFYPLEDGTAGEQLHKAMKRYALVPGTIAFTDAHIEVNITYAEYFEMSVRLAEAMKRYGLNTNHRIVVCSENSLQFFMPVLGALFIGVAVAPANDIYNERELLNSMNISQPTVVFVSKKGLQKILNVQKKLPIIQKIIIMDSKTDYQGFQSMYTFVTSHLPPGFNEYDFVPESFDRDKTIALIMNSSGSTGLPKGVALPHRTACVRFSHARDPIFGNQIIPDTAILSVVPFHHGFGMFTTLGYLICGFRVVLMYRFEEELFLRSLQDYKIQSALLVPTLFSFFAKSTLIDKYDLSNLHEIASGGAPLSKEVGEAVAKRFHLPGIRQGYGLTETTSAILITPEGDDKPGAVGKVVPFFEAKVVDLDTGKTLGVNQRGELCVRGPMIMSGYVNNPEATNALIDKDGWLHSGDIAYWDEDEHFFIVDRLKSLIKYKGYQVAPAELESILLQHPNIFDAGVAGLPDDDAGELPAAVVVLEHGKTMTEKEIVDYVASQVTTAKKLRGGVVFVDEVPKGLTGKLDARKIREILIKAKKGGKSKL
# Assay: firefly luciferase enzyme inhibitors, primary screen, biochemical, luminescence, purified enzyme, 2006 set (AID 1141);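 further: cell-free assay with purified firefly luciferase at 100 ng per well in PBS; test concentration not given here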
# Settings: SteadyGlo luminescence, 30 min, higher = more signal, called active from +8 up or from −8 down
row,SMILES,z-score
1,CC(C)c1ccc(NN2C(C(O)c3c(F)cccc3Cl)C=CC3C(=O)N(c4ccccc4)C(=O)C32)cc1 (stereo not given),-1.12 (inactive)
2,CC(C)(C)OC(=O)CC[C@@]1(C(=O)O)N=C(c2ccc(OCCCO)cc2)O[C@@H]1c1ccccc1N=[N+]=[N-],-12.1 (active)
3,COC(=O)C[C@@H]1C[C@H](C)[C@]2(O1)C(=O)N(Cc1ccccc1)c1ccc(NC(C)=O)cc12,0.0257 (inactive)
4,COCC1=C2[C@@H](CCc3ccccc3)OB(O)C[C@@H]2[C@@H]2C(=O)N(Cc3ccccc3)C(=O)[C@@H]2C1,-0.683 (inactive)
5,C=CCOC(=O)[C@@H]1[C@H]2C(=O)O[C@H](c3ccccc3)[C@H](c3ccccc3)N2[C@H](c2ccc(OCCOC(=O)[C@@H]3C[C@@H]4C(=O)NCC(=O)N4[C@@H]3c3cccc(OCCO)c3)cc2)[C@@]12C(=O)Nc1ccc(I)cc12,-0.408 (inactive)
6,C=CCC(OC(C)=O)[C@@H]1[C@@H](N(Cc2cccc3ccccc23)C(=O)c2ccc(C)cc2)c2cc(OCCCO)ccc2N1C(=O)Cc1ccc(OC)cc1 (stereo not given in full),0.0544 (inactive)
7,O=C1OCCC=C[C@H]2OC34C=CCN(Cc5ccccc5)C(=O)[C@H]3N(CCCCCO)C(=O)[C@@H]4C12 (stereo not given in full),0.0657 (inactive)
8,O=C(OCCF)C1=CCC(c2cccc(Cl)c2)O1 (stereo not given),0.08 (inactive)
9,[N-]=[N+]=NCc1ccccc1[C@@H]1OC(c2ccc(OCCCO)cc2)=N[C@]1(Cc1ccccc1)C(=O)N1CCCCC1,-1.22 (inactive)
10,Cc1cc(C)c(C(O)C2C=CC3C(=O)N(c4ccccc4)C(=O)C3N2Nc2ccc(C#N)cc2)c(C)c1 (stereo not given),-0.75 (inactive)
11,C=C[C@@H](COC(C)=O)N(Cc1ccccc1[N+](=O)[O-])S(=O)(=O)c1ccc(Br)cc1,0.335 (inactive)
12,COc1ccc(C#Cc2ccc3c(c2)[C@]2(C(=O)N3)[C@H](c3ccc(O)cc3)N3[C@H](c4ccccc4)[C@H](c4ccccc4)OC(=O)[C@H]3[C@@H]2C(=O)NC[C@H](O)c2ccccc2)cc1,-0.835 (inactive)
13,C=CCNC(=O)[C@@H]1[C@H]2C(=O)O[C@H](c3ccccc3)[C@H](c3ccccc3)N2[C@H](c2ccccc2OCCO)[C@@]12C(=O)Nc1ccc(C#CC3=CCCCC3)cc12,-1.48 (inactive)
14,[N-]=[N+]=NCc1ccccc1[C@@H]1OC(c2ccc(OCCCO)cc2)=N[C@]1(Cc1ccccc1N=[N+]=[N-])C(=O)NCc1ccccc1,-5.2 (inactive)
15,COCCOC(=O)N1C(=O)[C@@]2(c3cc(C#CCCO)ccc31)[C@H](c1ccccc1OCCO)N1[C@H](c3ccccc3)[C@H](c3ccccc3)OC(=O)[C@H]1[C@@H]2C(=O)N1CCN(c2ncccn2)CC1,-0.198 (inactive)
16,CCCCC=C[C@@H](NC(=O)c1ccc(C(=O)OC)cc1)c1ccccc1,1.73 (inactive)

row,SMILES,z-score
1,CC(C)NC(=O)[C@@H]1c2ccccc2C(=O)N(Cc2ccccc2Cl)[C@H]1c1ccc(CO)cc1,-1.08 (inactive)
2,COc1cc2c(cc1OC)CN(C(=O)[C@@H]1[C@H]3C(=O)O[C@H](c4ccccc4)[C@H](c4ccccc4)N3[C@H](c3ccccc3OCCO)[C@@]13C(=O)Nc1ccc(C#CCNC(N)=O)cc13)CC2,-1.64 (inactive)
3,O=C1C=CC(=O)[C@@H]2CC(COc3ccccc3)=C3[C@@H](CCc4ccccc4)OB(O)C[C@@H]3[C@H]12,-3.18 (inactive)
4,O=C(NCc1ccccc1)[C@]1(CCS(=O)(=O)c2ccccc2)N=C(c2ccc(OCCCO)cc2)O[C@@H]1c1ccccc1,0.781 (inactive)
5,COc1ccc(C#Cc2ccc3c(c2)[C@]2(C(=O)N3)[C@H](C(=O)NC[C@H](O)c3ccccc3)[C@H]3C(=O)O[C@H](c4ccccc4)[C@H](c4ccccc4)N3[C@@H]2c2ccc(OCCO)cc2)cc1,-1.58 (inactive)
6,CCOc1cc(C(O)C2C=CC3C(=O)N(c4ccccc4)C(=O)C3N2Nc2ccc([N+](=O)[O-])cc2)ccc1O (stereo not given),-0.021 (inactive)
7,[N-]=[N+]=NCc1ccccc1C[C@]1(C(=O)NCCN2CCOCC2)N=C(c2ccc(OCCCO)cc2)O[C@H]1c1ccccc1N=[N+]=[N-],-7.78 (inactive)
8,C=C[C@@H](COC(C)=O)N(Cc1ccc([N+](=O)[O-])cc1)S(=O)(=O)c1ccc(Br)cc1,-1.19 (inactive)
9,COc1ccc(CCNC(=O)[C@@]2(c3ccc([N+](=O)[O-])cc3)CC(=O)N(CC34CC5CC(CC(C5)C3)C4)[C@@H]2c2ccc(CO)cc2)cc1,0.41 (inactive)
10,COCC(=C=CC[C@H](O)c1ccc(OCCO)cc1)C[C@H](O)c1cc(Cl)cc(Cl)c1O,-0.846 (inactive)
11,CO[C@H]1O[C@H](CO)[C@@H](OC(=O)Nc2ccc3c(c2)OCO3)[C@H](OC(=O)Nc2ccccc2)[C@H]1OC(=O)Nc1ccccc1,-0.546 (inactive)
12,COc1ccc(C(O)C2C=CC3C(=O)N(c4ccccc4)C(=O)C3N2Nc2ccc([N+](=O)[O-])cc2)cc1OCc1ccccc1 (stereo not given),1.42 (inactive)
13,[N-]=[N+]=NCc1ccccc1C[C@]1(C(=O)NCC(O)CO)N=C(c2ccc(OCCCO)cc2)O[C@H]1c1ccccc1N=[N+]=[N-] (stereo not given in full),-6.49 (inactive)
14,CCOC(=O)C[C@H]1[C@H](OC(=O)Cc2ccc3c(c2)OCO3)[C@@H](NC(=O)c2ccc(-c3ccccc3)cc2)c2cc(OCCCO)ccc2N1C(=O)c1ccccc1,-1.16 (inactive)
15,CS(=O)(=O)CCOC(=O)C1=CC(CCCO)=CC(c2cccs2)N(Cc2cc3c(cc2Br)OCO3)C=C1C(=O)OCCS(C)(=O)=O (stereo not given),-1.16 (inactive)
